# According to PubChem BioAssay (NCATS):
# Where “and” joins values, the source holds several entries; their conditions need not be identical. Equal entries are not always repeated. A number with no mark means an inactive call. Results filed as inconclusive are left out. Calls of active or inactive are those of the source. Unless noted, the call rests on the fitted dose curve; in most records, active means well fitted curve in either direction with a large enough effect (not every such curve was filed as active); inconclusive means small, poorly fitted or top-dose-only effect, or another doubt; inactive means flat fitted curve, though single readings scatter.
# Assays:
# [1] = AP1 Signaling Pathway (AID 357); conditions: ME-180 AP-1-bla reporter, EGF-induced, beta-lactamase ratio, 5 h;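 further: ME-180 reporter cells stimulated with EGF at its EC50 level; on the % scale 0 is the no-effect control and ±100 the full control effect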
# Summary of the method: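 Modulation of EGF-driven AP-1 transcription was assessed with a beta-lactamase reporter in ME-180 cells. Compound and EC50 EGF were co-incubated 5 hours at 37 °C before 2.5-hour CCF4 loading at room temperature and dual-emission reading.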
# [2] = target: Cytochrome P450 1A2 (Homo sapiens) (UniProt P05177); test: p450-cyp1a2 (AID 410; calls by dose curve; further: potency means the concentration at half of the fitted maximal effect;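 on activity change, negative = inhibition: -100% = full effect of reference inhibitor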); conditions: recombinant CYP1A2, luciferin-ME demethylation, luminescence; series mostly up to 57 µM
# Cytochrome P450 1A2 (Homo sapiens), sequence (P05177 whole entry, looked up): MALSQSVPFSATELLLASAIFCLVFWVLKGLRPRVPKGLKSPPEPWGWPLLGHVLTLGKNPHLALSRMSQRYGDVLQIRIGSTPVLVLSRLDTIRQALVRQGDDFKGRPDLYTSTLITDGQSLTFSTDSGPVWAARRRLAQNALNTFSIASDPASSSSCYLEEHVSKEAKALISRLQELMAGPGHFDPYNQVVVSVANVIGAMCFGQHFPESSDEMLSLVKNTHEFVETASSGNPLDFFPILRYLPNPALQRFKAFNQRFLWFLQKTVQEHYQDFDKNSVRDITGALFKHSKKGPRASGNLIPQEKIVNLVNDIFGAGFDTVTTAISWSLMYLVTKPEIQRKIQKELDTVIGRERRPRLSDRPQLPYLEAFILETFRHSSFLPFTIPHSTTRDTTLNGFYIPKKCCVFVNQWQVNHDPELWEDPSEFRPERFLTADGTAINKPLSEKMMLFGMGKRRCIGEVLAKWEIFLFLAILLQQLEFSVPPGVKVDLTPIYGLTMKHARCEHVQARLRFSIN
# Summary of the method: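 Luminescent readout of luciferin formed from Luciferin-ME by human CYP1A2; data normalized against complete inhibition by 57 uM furafylline. Enzyme 20nM, substrate 100uM at Km, 100mM KPO4 buffer, 60 min reaction at room temperature.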
# [3] = Stat Signaling Pathway (AID 446); conditions: ME-180 SIE beta-lactamase reporter, IL-6 stimulated, 5 h; series mostly up to 17.2 µM;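 further: ME-180 cervical cancer cells given 40 pM IL-6 alongside compound; SIE-controlled beta-lactamase reporter measured as 460/530 nm FRET emission ratio; on the % scale 0 is the no-effect control and ±100 the full control effect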
# Summary of the method: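 Screening format detects activators and inhibitors alike: ME-180 SIE-bla cells stimulated at 40 pM IL-6 for 5 hrs with compound, then dual-emission beta-lactamase read at 405 nm excitation.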
# [4] = target: Glucocorticoid receptor (Homo sapiens) (UniProt P04150); test: GR-GFP Redistribution (AID 450;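 active means compounds whose dose series gives a full or clear partial fitted curve of increased nuclear translocation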; further: potency means the concentration at half of the fitted maximal effect); conditions: U2OS GR-GFP nuclear translocation, laser cytometry, 2 h
# Glucocorticoid receptor (Homo sapiens), sequence (P04150 whole entry, looked up, the tested form may be a part): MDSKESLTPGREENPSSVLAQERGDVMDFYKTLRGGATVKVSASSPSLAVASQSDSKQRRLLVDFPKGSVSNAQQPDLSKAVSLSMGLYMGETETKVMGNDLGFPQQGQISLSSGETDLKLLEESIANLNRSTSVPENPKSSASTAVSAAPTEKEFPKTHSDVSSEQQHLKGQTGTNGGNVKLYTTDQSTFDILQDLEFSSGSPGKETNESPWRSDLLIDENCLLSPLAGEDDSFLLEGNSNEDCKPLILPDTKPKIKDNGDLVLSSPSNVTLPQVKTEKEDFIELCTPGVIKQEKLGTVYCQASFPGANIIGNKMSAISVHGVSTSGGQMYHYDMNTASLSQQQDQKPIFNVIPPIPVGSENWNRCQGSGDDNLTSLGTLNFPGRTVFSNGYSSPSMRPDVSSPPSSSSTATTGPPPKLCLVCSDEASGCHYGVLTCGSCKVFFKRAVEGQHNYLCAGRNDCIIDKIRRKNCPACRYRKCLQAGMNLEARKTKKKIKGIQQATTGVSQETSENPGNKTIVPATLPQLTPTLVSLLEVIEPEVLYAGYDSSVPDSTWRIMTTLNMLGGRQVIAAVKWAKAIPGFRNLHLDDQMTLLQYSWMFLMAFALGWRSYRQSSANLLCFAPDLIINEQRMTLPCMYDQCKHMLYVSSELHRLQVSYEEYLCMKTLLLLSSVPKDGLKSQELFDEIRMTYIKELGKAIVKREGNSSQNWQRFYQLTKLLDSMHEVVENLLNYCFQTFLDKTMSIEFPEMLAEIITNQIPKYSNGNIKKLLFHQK
# [5] = target: Glucocorticoid receptor (Homo sapiens) (UniProt P04150); test: GR-EFC Redistribution (AID 451; calls by dose curve; further: potency means the concentration at half of the fitted maximal effect); conditions: CHO-K1 GR-EFC translocation, beta-gal luminescence, 2 h
# Summary of the method: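 CHO-K1 cells expressing nuclear EA and GR-ED fragments of b-gal; compounds titrated up to 46 uM final, 2 h at 37 C. GR nuclear translocation read as complemented b-gal luminescence after 1 h RT detection.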
# [6] = target: Mitogen-activated protein kinase 10 (Mus musculus) (UniProt Q61831); test: JNK3 AlphaScreen Assay (AID 530); conditions: JNK3 lysate, c-Jun phosphorylation; series mostly up to 57.1 µM;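 further: kinase came from lysate of stimulated human HepG2 cells; signal reports phosphorylation of biotinylated GST-cJun 1-79 at Ser73 with 10 µM ATP; on the % scale 0 is the no-effect control and ±100 the full control effect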
# Summary of the method: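 Pre-activated (IL-1β/TNFα) JNK3 in HepG2 lysates phosphorylates biotin-GST-cJun(1-79), 10 uM ATP; anti-phospho-cJun(Ser73) AlphaScreen read at room temperature, pH 7.6 Tris buffer. Compounds pre-incubated 15 min as titrations.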
# [7] = Cell Viability - Hek293 (AID 427;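 active means compounds whose dose-response curve shows a full or clear partial loss of cell viability, called from curve shape rather than a numeric limit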;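 further: potency means the concentration at half of the fitted maximal effect; cells exposed to compound for 40 hours at 37 °C before reading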); conditions: qHTS
# Summary of the method: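 qHTS, human embryonic kidney (adenovirus-transformed) cells; 40 hr cpd, 37 °C; CellTiter-Glo ATP luminescence. Norm: DMSO = 0, 100 uM tamoxifen = 100% inhibition. Hill-fit AC50.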
# [8] = Cell Viability - SK-N-SH (AID 435; calls by dose curve;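 further: potency means the concentration at half of the fitted maximal effect; compound exposure lasted 40 h at 37 °C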); conditions: SK-N-SH neuroblastoma cell viability qHTS
# Summary of the method: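 Human neuroblastoma line, 40 h exposure at 37 °C, ATP quantified via luciferase luminescence; DMSO and 100 uM tamoxifen define 0 and 100% inhibition for AC50 fitting.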
# [9] = Cell Viability - NIH 3T3 (AID 541; active means well fitted curve in the direction sought with a large enough effect; an effect the other way counts as inactive or inconclusive;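 further: plate controls were DMSO alone for no effect and tamoxifen positive control for full effect; nearly all actives have a fitted effect of over 25% in size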); conditions: NIH 3T3 cell viability, qHTS; activity change, negative = cytotoxicity: at 92.2 µM (top of the series)
# Summary of the method: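 Luminescent ATP signal (CellTiter-Glo) served as the viability read-out after NIH 3T3 cells were exposed to compounds over a concentration range for 40 hr at 37 °C. Hill-equation modelling of concentration-response data gave AC50.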
# [10] = Cell Viability - H-4-II-E (AID 543; active means well fitted curve in the direction sought with a large enough effect; an effect the other way counts as inactive or inconclusive; further: nearly all actives have a fitted effect of over 35% in size; further: potency means the concentration at half of the fitted maximal effect); conditions: H-4-II-E rat hepatoma viability; series mostly up to 92.2 µM
# Summary of the method: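 Luminescent ATP signal (CellTiter-Glo) served as the viability read-out, with cytotoxicity seen as a concentration-dependent ATP drop. Cells were treated for 40 hours in complete medium. AC50 values derive from Hill-equation modelling.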
# [11] = Cell Viability - Renal Proximal Tubule (AID 545; active means well fitted curve in the direction sought with a large enough effect; an effect the other way counts as inactive or inconclusive;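 further: 0% = DMSO only and -100% = 100 µM tamoxifen; nearly all actives have a fitted effect of over 40% in size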); conditions: renal proximal tubule cells viability, primary cells of rat origin; activity change, negative = cytotoxicity: at 91.7 µM (top of the series)
# Summary of the method: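 In this qHTS format, normal rat kidney-derived proximal tubule cells in complete culture medium receive compound titrations, then sit 40 hours at 37 °C before luciferase-based ATP quantitation; potency is reported as AC50 from concentration-response curves.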
# [12] = NFAT Signaling Pathway (AID 444); conditions: Jurkat NFAT-bla M1, carbachol, beta-lactamase ratio, 5 h;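 further: carbachol stimulus at about its EC50 of 1 µM final; on the % scale 0 is the no-effect control and ±100 the full control effect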
# Summary of the method: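 Jurkat cells with NFAT-driven β-lactamase reporter and co-expressed M1 receptor, stimulated with carbachol (final 1 uM, ~EC50), compound titration, 5 h at 37 °C. CCF4 loaded 1 h at RT; 460/530 nm ratio gave %activity and AC50.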
# [13] = Cell Viability - BJ (AID 421; calls by dose curve;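 further: potency means the concentration at half of the fitted maximal effect; cells exposed to compound for 40 hours at 37 °C before readout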); conditions: BJ fibroblast viability, qHTS
# Summary of the method: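 Cytotoxicity in human BJ foreskin fibroblasts is scored as loss of cellular ATP after a 40-hour exposure, measured by luciferase luminescence. Controls are DMSO and 100 uM tamoxifen.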
# [14] = Cell Viability - Jurkat (AID 426;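 active means dose-dependent loss of cell ATP signal giving a full or clear fitted curve, ranked by lower potency value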; further: potency means the concentration at half of the fitted maximal effect); conditions: qHTS
# Summary of the method: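 qHTS, 1536-well; Jurkat E6-1, 5000 cells/well, complete medium; cpd 40 hr, 37 °C; CellTiter-Glo 20 min RT; luminescence. AC50 by Hill fit.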
# [15] = Cell Viability - HepG2 (AID 433; calls by dose curve;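 further: potency means the concentration at half of the fitted maximal effect; potency for ATP loss meaning cytotoxicity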); conditions: qHTS
# Summary of the method: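 In this qHTS format, a 40 h, 37 °C compound incubation of HepG2 cells in complete medium precedes a 20 min CellTiter-Glo step at room temperature. Tamoxifen and doxorubicin serve as positive controls; Hill-equation fits yield AC50.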
# [16] = Cell Viability - MRC5 (AID 434; calls by dose curve;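 further: potency means the concentration at half of the fitted maximal effect; potency reflects cytotoxicity seen as loss of intracellular ATP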); conditions: MRC5 lung fibroblast viability, qHTS
# Summary of the method: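 MRC5 normal human lung fibroblasts, 1500 cells/well, exposed to compound for 40 hr at 37 C. Cellular ATP was read by CellTiter-Glo luminescence; data normalized to DMSO and 100 uM tamoxifen, with AC50 from Hill fits.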
# [17] = Cell Viability - N2a (AID 540; active means well fitted curve in the direction sought with a large enough effect; an effect the other way counts as inactive or inconclusive;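 further: plate controls were DMSO alone for no effect and tamoxifen control for full effect; nearly all actives have a fitted effect of over 45% in size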); conditions: N2a mouse neuroblastoma cell viability; series mostly up to 92.2 µM
# Summary of the method: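 Luminescent ATP signal (CellTiter-Glo, 20 min at room temperature) served as the viability read-out after N2a cells were treated with compounds for 40 hours at 37 °C. Concentration-response data were fitted to the Hill equation for AC50.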
# [18] = Cell Viability - HUV-EC-C (AID 542; active means well fitted curve in the direction sought with a large enough effect; an effect the other way counts as inactive or inconclusive; further: on the % scale 0 is the no-effect control and ±100 the full control effect; nearly all actives have a fitted effect of over 35% in size); conditions: HUV-EC-C endothelial cell viability, qHTS; series mostly up to 92.2 µM
# Summary of the method: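 qHTS cytotoxicity: HUV-EC-C, 1000 cells/well, 5 hr settle, compound 40 hr 37 °C, CellTiter-Glo, luminescence. AC50 via Hill equation.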
# [19] = Cell Viability - SH-SY5Y (AID 544; active means well fitted curve in the direction sought with a large enough effect; an effect the other way counts as inactive or inconclusive;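 further: 0% = DMSO alone and -100% = 100 µM tamoxifen; nearly all actives have a fitted effect of over 55% in size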); conditions: SH-SY5Y neuroblastoma cell viability; series mostly up to 92.2 µM
# Summary of the method: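 Luminescent ATP read-out (CellTiter-Glo) measures loss of viable SH-SY5Y neuroblastoma cells after 40 hr compound exposure at 37 °C. AC50 values derive from standard Hill modelling of qHTS concentration-response data.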
compound,measurement,setting,value
CN(C(=O)CCCOc1ccc2[nH]c(=O)ccc2c1)C1CCCCC1,"activity change, negative = inhibition",[1]; at 38 µM (top of the series),-11.1%
same,Potency,[2],inactive
same,outcome,[3],inactive
same,Potency,[4],> 46 µM
same,Potency,[5],> 46 µM
same,Potency,[6],inactive
Nc1nc(N)c2nc(-c3ccccc3)c(N)nc2n1,"activity change, negative = inhibition",[1]; at 17.2 µM (top of the series),16.6% and 10.9%
same,"activity change, negative = inhibition",[1]; at 38 µM (top of the series),-2.44%
same,Potency,[7],18 µM (active)
same,Potency,[8],66.1 µM (active)
same,outcome,[3],inactive
same,Potency,[4],> 46 µM and > 20.6 µM
same,Potency,[5],> 46 µM and > 20.6 µM
same,Potency,[6],inactive
same,"activity change, negative = cytotoxicity",[9],-88.4% (active)
same,Potency,[10],0.316 µM (active)
same,"activity change, negative = cytotoxicity",[11],-93% (active)
CCCN(CCC)CCc1cccc2c1CC(=O)N2,"activity change, negative = inhibition",[1]; at 38 µM (top of the series),3.44%
same,Potency,[2],inactive
same,Potency,[4],> 46 µM
same,Potency,[5],> 46 µM
same,Potency,[6],inactive
C[N+](C)(C)CCOC(=O)CCC(=O)OCC[N+](C)(C)C,"activity change, negative = inhibition",[1]; at 38 µM (top of the series),-1.57%
same,Potency,[2],inactive
same,"activity change, negative = inhibition",[12]; at 38 µM (top of the series),1.62%
same,outcome,[3],inactive
same,Potency,[4],> 46 µM
same,Potency,[5],> 46 µM
same,Potency,[6],inactive
CCCCNc1c(C(=O)OCC)c(C)nc2c1cnn2CC,"activity change, negative = inhibition",[1]; at 38 µM (top of the series),-13.4%
same,Potency,[2],631 nM (active) and 63.1 nM (active)
same,"activity change, negative = inhibition",[12]; at 17.2 µM (top of the series),-22.8%
same,"activity change, negative = inhibition",[12]; at 38 µM (top of the series),-0.356%
same,outcome,[3],inactive
same,Potency,[4],> 46 µM and > 20.6 µM
same,Potency,[5],> 46 µM and > 20.6 µM
same,Potency,[6],inactive
CCN(CC)CC(=O)Nc1c(C)cccc1C,"activity change, negative = inhibition",[1]; at 17.2 µM (top of the series),8.06% and 2.56% and 5.37%
same,"activity change, negative = inhibition",[1]; at 38 µM (top of the series),19.9%
same,outcome,[3],inactive
same,Potency,[6],inactive
NC(=O)N1c2ccccc2C=Cc2ccccc21,"activity change, negative = inhibition",[1]; at 17.2 µM (top of the series),-5.62% and 13.4%
same,Potency,[2],inactive
same,Potency,[13],> 92 µM
same,Potency,[14],> 92 µM
same,Potency,[7],> 92 µM
same,Potency,[15],> 92 µM
same,Potency,[16],> 92 µM
same,Potency,[8],> 92 µM
same,"activity change, negative = inhibition",[12]; at 17.2 µM (top of the series),3.6%
same,"activity change, negative = inhibition",[12]; at 38 µM (top of the series),3.87%
same,outcome,[3],inactive
same,Potency,[6],inactive
same,outcome,[17],inactive
same,"activity change, negative = cytotoxicity",[9],-9.01%
same,Potency,[18],inactive
same,Potency,[10],inactive
same,Potency,[19],inactive
same,"activity change, negative = cytotoxicity",[11],2.97%
